According to PubChem BioAssay (EPA / NIEHS):
Results filed as inconclusive are left out. Active and inactive are the calls of the source. The calls were made as follows, unless noted: active = hit-call score of the fitted dose curve at least 0.9, where 1 is the maximum; inconclusive = response in the unintended direction; inactive = score below 0.9.

What was measured:
[1] = ATG_ERE_CIS: Attagene CIS-FACTORIAL HepG2 Assay for Estrogen Response Element (ERE) (AID 2282940; active = hit-call score of the fitted dose curve at least 0.9, where 1 is the maximum; inactive = score below 0.9); details: HepG2 ERE cis-reporter, Attagene RNA transcript; actives raise or lower the signal
Summary of the method: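 HepG2 cells transiently transfected with cis-promoter-driven multiplexed reporter transcription units report endogenous TF activity. After 24 h compound exposure, reporter mRNA is quantified by RT-PCR with capillary electrophoresis fluorescence; bidirectional fitting versus DMSO baseline.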

[2] = target: Bile acid receptor (Homo sapiens) (UniProt Q96RI1); assay: ATG_IR1_CIS: Attagene CIS-FACTORIAL HepG2 Assay for human Nuclear Receptor Subfamily 1 Group H Member 4 (NR1H4), IR1 submotif (AID 2282946; active = hit-call score of the fitted dose curve at least 0.9, where 1 is the maximum; inactive = score below 0.9); details: IR1 reporter transcription, actives raise or lower the signal
Summary of the method: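 Transient MRTU transfection, HepG2; 24 h dosing; RNA → RT-PCR → 6-FAM primer extension → HpaI digest → capillary electrophoresis fluorescence. Gain/loss of signal fitted relative to DMSO.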

[3] = ATG_PPRE_CIS: Attagene CIS-FACTORIAL HepG2 Assay for human Peroxisome Proliferator-activated Response Element (PPRE) (AID 2282958; active = hit-call score of the fitted dose curve at least 0.9, where 1 is the maximum; inactive = score below 0.9); details: HepG2 PPRE cis-element reporter, Attagene transcription factor profiling; actives raise or lower the signal
Summary of the method: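 Read-out: fluorescent reporter mRNA fragments resolved by capillary electrophoresis after RT-PCR. HepG2 cells carried transiently transfected PPRE-driven cis reporter constructs and were dosed for 24 h; gain or loss of signal fitted relative to DMSO.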

[4] = target: Nuclear receptor subfamily 1 group I member 3 (Homo sapiens) (UniProt Q14994); assay: ATG_CAR_TRANS: Attagene TRANS-FACTORIAL HepG2 Assay for human Constitutive Androstane Receptor (CAR) (AID 2282969); details: HepG2 Attagene TRANS-FACTORIAL CAR reporter;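 also: activators raise reporter mRNA above DMSO so AC50 marks induction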
Summary of the method: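 HepG2 cells transiently transfected with multiplexed GAL4-UAS reporter units expressing chimeric NR-Gal4 proteins; compound exposure 24 h. Reporter mRNA measured by RT-PCR, 6-FAM labelling, HpaI digestion and capillary electrophoresis; gain-of-signal fitted against DMSO baseline.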

[5] = target: Estrogen receptor (Homo sapiens) (UniProt P03372); assay: ATG_ERa_TRANS: Attagene TRANS-FACTORIAL HepG2 Assay for human Estrogen Receptor alpha (ERa) (AID 2282970); details: HepG2 Attagene TRANS ERa GAL4 reporter, mRNA
Summary of the method: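 HepG2 cells transiently transfected with multiplexed GAL4-UAS reporter units; ERa activity read via exogenous chimeric NR-Gal4 protein. After 24 hour compound exposure, reporter mRNA measured by RT-PCR with 6-FAM labelling and capillary electrophoresis; gain-of-signal fitted relative to DMSO.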

[6] = target: Oxysterols receptor LXR-beta (Homo sapiens) (UniProt P55055); assay: ATG_LXRb_TRANS: Attagene TRANS-FACTORIAL HepG2 Assay for human Liver X Receptor beta (LXRb) (AID 2282981); details: HepG2 Attagene TRANS GAL4-LXRb reporter, mRNA
Summary of the method: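 HepG2 cells transiently transfected with multiple reporter transcription units carrying chimeric NR-Gal4 proteins acting on GAL4-UAS reporters; compound exposure 24 h. Reporter mRNA quantified by RT-PCR, 6-FAM labelling, HpaI digestion and capillary electrophoresis; gain of signal versus DMSO.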

[7] = ATG_M_06_TRANS: Attagene TRANS-FACTORIAL HepG2 Assay for M06 Transcription Factor (Internal Marker) (AID 2282983); details: HepG2 Attagene TRANS M06 internal marker reporter;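 also: reporter transcript level by RT-PCR then capillary electrophoresis fluorescence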
Summary of the method: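 HepG2 cells transiently transfected with multiplexed GAL4-UAS reporter transcription units; after 24 h compound exposure, reporter mRNA measured by RT-PCR, FAM-labelled primer extension, HpaI digestion and capillary electrophoresis. Gain-of-signal fitted versus DMSO baseline; background control readout.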

[8] = target: human RAR-related Orphan Receptor beta (RORb), RORB (gene 6096) (UniProt Q92753); assay: ATG_RORb_TRANS: Attagene TRANS-FACTORIAL HepG2 Assay for human RAR-related Orphan Receptor beta (RORb) (AID 2283010)
Summary of the method: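 HepG2 cells were transiently transfected with multiplexed GAL4-UAS reporter units expressing chimeric nuclear receptor–GAL4 proteins, then dosed for 24 h. Reporter mRNA was quantified by RT-PCR with fluorescent labelling and capillary electrophoresis; gain of signal was fitted relative to DMSO.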

[9] = target: human Vitamin D Receptor (VDR), VDR (gene 7421) (UniProt P11473); assay: ATG_VDR_TRANS: Attagene TRANS-FACTORIAL HepG2 Assay for human Vitamin D Receptor (VDR) (AID 2283022)
Summary of the method: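 HepG2 cells were transiently transfected with multiple GAL4-UAS reporter units, so signal reflects exogenous chimeric receptor-Gal4 activity. After 24 h compound exposure, reporter mRNA was measured by RT-PCR, fluorescent labelling and capillary electrophoresis, fitted for gain of signal versus DMSO.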

[10] = target: Retinoic acid receptor alpha (Homo sapiens) (UniProt P10276); assay: ATG_DR5_RAR_CIS: Attagene CIS-FACTORIAL HepG2 Assay for human Retinoic Acid Receptor Alpha (RARE), DR5 submotif (AID 2282934; active = hit-call score of the fitted dose curve at least 0.9, where 1 is the maximum; inactive = score below 0.9;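 as to AC50: reporter responds to endogenous RAR alpha beta and gamma in HepG2 not RARA alone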); details: HepG2 Attagene cis-factorial RARE DR5 reporter, mRNA; actives raise or lower the signal
Summary of the method: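 HepG2 cells transiently transfected with multiplexed reporter units under cis (DR5 RARE) promoters, so endogenous transcription factor activity is measured. After 24 h compound exposure, reporter mRNA is quantified by RT-PCR with fluorescent labelling and capillary electrophoresis; bidirectional fitting versus DMSO.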

[11] = ATG_GAL4_TRANS: Attagene TRANS-FACTORIAL HepG2 Assay for GAL4 (Internal Marker) (AID 2282976); details: HepG2 Attagene TRANS GAL4 internal marker reporter
Summary of the method: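 HepG2 cells transiently transfected with multiplexed GAL4-UAS reporter constructs were dosed for 24 h. Reporter mRNA was measured by RT-PCR, 6-FAM primer extension, HpaI digestion and capillary electrophoresis, and gain of signal was fitted relative to DMSO.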

[12] = target: human Peroxisome Proliferator-activated Receptor delta (PPARd), PPARD (gene 5467) (UniProt Q03181); assay: ATG_PPARd_TRANS: Attagene TRANS-FACTORIAL HepG2 Assay for human Peroxisome Proliferator-activated Receptor delta (PPARd) (AID 2283002)
Summary of the method: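 HepG2 cells transiently transfected with multiplexed GAL4-UAS reporter units and exogenous chimeric NR-Gal4 proteins; 24 h compound exposure. Reporter mRNA measured by RT-PCR, 6-FAM labelling, HpaI digestion and capillary electrophoresis; gain of signal versus DMSO.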

[13] = target: Retinoic acid receptor RXR-alpha (Homo sapiens) (UniProt P19793); assay: ATG_RXRa_TRANS: Attagene TRANS-FACTORIAL HepG2 Assay for human Retinoid X Receptor alpha (RXRa) (AID 2283012)
Summary of the method: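 HepG2 cells transiently transfected with multiplexed GAL4-UAS reporter units and chimeric NR-GAL4 fusions, dosed 24 h. Reporter mRNA measured by RT-PCR, FAM labelling, HpaI digestion and capillary electrophoresis; gain-of-signal fitted relative to DMSO baseline.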

[14] = target: human Thyroid Receptor alpha (THRa1), THRA (gene 7067) (UniProt P10827); assay: ATG_THRa1_TRANS: Attagene TRANS-FACTORIAL HepG2 Assay for human Thyroid Receptor alpha (THRa1) (AID 2283014)
Summary of the method: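 HepG2 cells transiently transfected with multiplexed GAL4-UAS reporter units for exogenous chimeric THRa1-Gal4; reporter mRNA measured 24 h after dosing by RT-PCR, 6-FAM labelling, HpaI digestion and capillary electrophoresis. Gain-of-signal fitted versus DMSO baseline.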

[15] = TOX21_p53_BLA_p3_viability: Viability Assessment in the Tox21 HCT-116 p53 Agonism Beta-lactamase Assay, Phase 3 (AID 2283593);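 also: cells exposed to compound for 16 h before reading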
Summary of the method: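 HCT-116 cells (4000/well) rested 5 h at 37C, then got DMSO compounds by pin tool (217-fold dilution) for 16 h at 37C, 5% CO2. After the bla read, CellTiter-Glo was added and luminescence read at 30 min, room temperature.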

[16] = TOX21_p53_BLA_p4_viability: Viability Assessment in the Tox21 HCT-116 p53 Agonism Beta-lactamase Assay, Phase 4 (AID 2283597);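 also: hits lower the luminescence signal meaning cytotoxicity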
Summary of the method: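 HCT116 p53-bla cells (4000/well) rested 5 h at 37C, then received compounds in DMSO (217-fold dilution) for 16 h at 37C, 5% CO2. CellTiter-Glo was added after the CCF4-AM read, and luminescence was read after 30 min at room temperature.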

[17] = target: Oxysterols receptor LXR-alpha (Homo sapiens) (UniProt Q13133); assay: ATG_LXRa_TRANS: Attagene TRANS-FACTORIAL HepG2 Assay for human Liver X Receptor alpha (LXRa) (AID 2282980); details: HepG2 Attagene TRANS reporter, LXRa transactivation
Summary of the method: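 HepG2 cells were transiently transfected with multiplexed reporter units driven by chimeric LXRa–GAL4 fusion proteins, then dosed for 24 h. Reporter mRNA was quantified by RT-PCR, fluorescent labelling and capillary electrophoresis; gain of signal fitted against DMSO baseline.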

[18] = target: human RAR-related Orphan Receptor gamma (RORg), RORC (gene 6097) (UniProt P51449); assay: ATG_RORg_TRANS: Attagene TRANS-FACTORIAL HepG2 Assay for human RAR-related Orphan Receptor gamma (RORg) (AID 2283011)
Summary of the method: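 Readout: reporter transcript induction (RT-PCR, fluorescent primer extension, capillary electrophoresis) after 24 h compound exposure of transiently transfected HepG2 cells carrying a RORg-Gal4 chimera and GAL4-UAS reporters; DMSO served as baseline, with increasing signal fitted.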

[19] = CCTE_Harrill_HTTr_Viability_MCF7: CCTE's 6-hour Cell Viability Assessment for the High-Throughput Transcriptomics (HTTr) Platform, in MCF-7 cells cultured in DMEM + 10% fetal bovine serum, Harrill Lab (AID 2284010; active = hit-call score of the fitted dose curve at least 0.9, where 1 is the maximum; inactive = score below 0.9)
Summary of the method: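 Membrane integrity was scored by high-content imaging of propidium iodide dye exclusion after a 6 h exposure across an eight-point dilution series. Data were fitted bidirectionally relative to DMSO as negative control and baseline.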

[20] = ATG_XTT_Cytotoxicity: Cytotoxicity Assessment in the Attagene TRANS-FACTORIAL HepG2 Assay (AID 2283584)
Summary of the method: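 HepG2 human liver cells, transiently transfected with multiple GAL4-UAS reporter units, were dosed and read at 24 h by XTT as cell number. Loss of signal was fitted relative to DMSO negative control baseline.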

Measured: AC50

Sequence of Nuclear receptor subfamily 1 group I member 3 (Homo sapiens) (Q14994 whole entry, looked up, the tested form may be a part): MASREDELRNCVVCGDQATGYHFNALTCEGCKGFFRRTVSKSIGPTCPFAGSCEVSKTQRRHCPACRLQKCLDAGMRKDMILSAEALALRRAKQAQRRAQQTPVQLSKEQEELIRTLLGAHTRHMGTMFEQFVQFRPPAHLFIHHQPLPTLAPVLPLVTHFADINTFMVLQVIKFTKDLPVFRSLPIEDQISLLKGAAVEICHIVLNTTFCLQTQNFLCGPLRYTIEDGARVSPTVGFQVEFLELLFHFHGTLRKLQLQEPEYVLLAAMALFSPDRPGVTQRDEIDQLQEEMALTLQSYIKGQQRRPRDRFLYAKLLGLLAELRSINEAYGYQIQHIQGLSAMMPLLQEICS
Sequence of human RAR-related Orphan Receptor beta (RORb), RORB (gene 6096) (Q92753 whole entry, looked up, the tested form may be a part): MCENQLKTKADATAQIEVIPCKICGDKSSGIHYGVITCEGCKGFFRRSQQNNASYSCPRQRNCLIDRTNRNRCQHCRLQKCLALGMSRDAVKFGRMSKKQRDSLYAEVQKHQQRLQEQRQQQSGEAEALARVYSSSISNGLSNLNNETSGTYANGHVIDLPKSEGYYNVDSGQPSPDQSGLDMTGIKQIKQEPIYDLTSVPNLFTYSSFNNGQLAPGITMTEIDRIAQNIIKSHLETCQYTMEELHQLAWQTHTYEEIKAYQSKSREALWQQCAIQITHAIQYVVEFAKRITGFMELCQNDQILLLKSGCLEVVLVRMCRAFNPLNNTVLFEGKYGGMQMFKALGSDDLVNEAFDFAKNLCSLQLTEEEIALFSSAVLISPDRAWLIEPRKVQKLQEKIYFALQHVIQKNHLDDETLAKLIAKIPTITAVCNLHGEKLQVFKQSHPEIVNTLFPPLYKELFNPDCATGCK
Sequence of Bile acid receptor (Homo sapiens) (Q96RI1 whole entry, looked up): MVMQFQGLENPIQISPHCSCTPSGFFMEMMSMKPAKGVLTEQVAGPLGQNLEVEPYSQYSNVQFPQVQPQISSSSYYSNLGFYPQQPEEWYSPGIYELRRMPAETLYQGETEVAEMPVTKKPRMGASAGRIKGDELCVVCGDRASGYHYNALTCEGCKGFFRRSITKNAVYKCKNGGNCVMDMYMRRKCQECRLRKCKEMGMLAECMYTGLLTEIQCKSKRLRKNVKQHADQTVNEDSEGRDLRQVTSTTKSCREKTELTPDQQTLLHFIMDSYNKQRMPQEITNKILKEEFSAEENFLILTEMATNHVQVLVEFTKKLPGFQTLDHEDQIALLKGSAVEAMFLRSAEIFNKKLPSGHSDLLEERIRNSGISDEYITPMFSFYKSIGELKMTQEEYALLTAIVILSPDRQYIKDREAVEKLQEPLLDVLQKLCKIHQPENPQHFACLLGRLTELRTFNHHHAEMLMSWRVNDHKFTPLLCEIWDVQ
Sequence of Retinoic acid receptor RXR-alpha (Homo sapiens) (P19793 whole entry, looked up, the tested form may be a part): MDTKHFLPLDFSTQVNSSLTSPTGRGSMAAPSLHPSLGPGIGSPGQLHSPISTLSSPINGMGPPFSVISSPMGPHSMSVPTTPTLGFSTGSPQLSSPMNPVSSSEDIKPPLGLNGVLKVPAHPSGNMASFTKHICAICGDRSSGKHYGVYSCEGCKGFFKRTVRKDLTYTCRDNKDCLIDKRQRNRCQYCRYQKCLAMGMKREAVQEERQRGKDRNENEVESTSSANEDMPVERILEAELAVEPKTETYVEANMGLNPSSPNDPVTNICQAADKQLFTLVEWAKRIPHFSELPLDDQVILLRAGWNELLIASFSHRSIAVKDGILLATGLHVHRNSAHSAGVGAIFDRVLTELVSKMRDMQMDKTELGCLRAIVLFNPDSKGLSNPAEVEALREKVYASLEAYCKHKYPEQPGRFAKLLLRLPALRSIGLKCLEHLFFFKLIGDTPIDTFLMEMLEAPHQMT
Sequence of human Peroxisome Proliferator-activated Receptor delta (PPARd), PPARD (gene 5467) (Q03181 whole entry, looked up, the tested form may be a part): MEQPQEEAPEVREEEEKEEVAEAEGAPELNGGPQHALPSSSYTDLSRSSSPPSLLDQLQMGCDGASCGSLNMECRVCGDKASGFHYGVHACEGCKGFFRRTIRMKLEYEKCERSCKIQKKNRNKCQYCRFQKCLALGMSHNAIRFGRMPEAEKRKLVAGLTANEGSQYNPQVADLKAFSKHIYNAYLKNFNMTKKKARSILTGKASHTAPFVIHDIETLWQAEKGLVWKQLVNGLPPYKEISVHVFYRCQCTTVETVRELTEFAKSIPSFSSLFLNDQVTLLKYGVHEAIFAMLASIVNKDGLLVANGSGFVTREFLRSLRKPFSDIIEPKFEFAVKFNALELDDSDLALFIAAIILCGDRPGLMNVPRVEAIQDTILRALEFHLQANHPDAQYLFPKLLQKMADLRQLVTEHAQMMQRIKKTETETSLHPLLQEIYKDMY
Sequence of human Vitamin D Receptor (VDR), VDR (gene 7421) (P11473 whole entry, looked up, the tested form may be a part): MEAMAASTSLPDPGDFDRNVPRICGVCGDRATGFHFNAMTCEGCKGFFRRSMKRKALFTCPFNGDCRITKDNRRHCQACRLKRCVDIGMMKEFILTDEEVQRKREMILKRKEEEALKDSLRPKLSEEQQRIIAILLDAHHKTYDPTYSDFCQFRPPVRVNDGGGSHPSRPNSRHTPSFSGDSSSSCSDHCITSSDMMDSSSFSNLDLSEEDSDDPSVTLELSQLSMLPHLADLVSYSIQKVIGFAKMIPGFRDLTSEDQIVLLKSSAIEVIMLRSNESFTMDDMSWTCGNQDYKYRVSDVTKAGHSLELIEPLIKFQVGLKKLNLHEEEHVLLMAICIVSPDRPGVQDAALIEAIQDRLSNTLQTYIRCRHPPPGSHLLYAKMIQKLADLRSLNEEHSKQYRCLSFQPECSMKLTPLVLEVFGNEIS
Sequence of Estrogen receptor (Homo sapiens) (P03372 whole entry, looked up, the tested form may be a part): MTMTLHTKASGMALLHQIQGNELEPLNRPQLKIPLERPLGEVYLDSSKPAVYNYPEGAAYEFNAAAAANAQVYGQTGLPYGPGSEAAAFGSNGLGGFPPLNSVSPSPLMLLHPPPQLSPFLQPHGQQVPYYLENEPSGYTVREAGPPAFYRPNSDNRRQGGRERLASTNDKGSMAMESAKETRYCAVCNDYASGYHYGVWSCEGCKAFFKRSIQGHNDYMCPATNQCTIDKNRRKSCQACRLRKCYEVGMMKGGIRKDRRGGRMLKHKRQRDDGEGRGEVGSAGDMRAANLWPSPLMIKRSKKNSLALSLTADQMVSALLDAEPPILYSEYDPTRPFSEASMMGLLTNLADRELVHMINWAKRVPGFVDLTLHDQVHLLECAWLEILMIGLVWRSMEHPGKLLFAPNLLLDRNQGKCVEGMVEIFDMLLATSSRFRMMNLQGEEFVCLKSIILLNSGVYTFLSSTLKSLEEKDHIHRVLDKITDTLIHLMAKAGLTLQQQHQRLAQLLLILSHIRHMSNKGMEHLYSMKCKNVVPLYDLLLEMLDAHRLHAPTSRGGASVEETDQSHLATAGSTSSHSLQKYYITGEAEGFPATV
Sequence of Oxysterols receptor LXR-beta (Homo sapiens) (P55055 whole entry, looked up, the tested form may be a part): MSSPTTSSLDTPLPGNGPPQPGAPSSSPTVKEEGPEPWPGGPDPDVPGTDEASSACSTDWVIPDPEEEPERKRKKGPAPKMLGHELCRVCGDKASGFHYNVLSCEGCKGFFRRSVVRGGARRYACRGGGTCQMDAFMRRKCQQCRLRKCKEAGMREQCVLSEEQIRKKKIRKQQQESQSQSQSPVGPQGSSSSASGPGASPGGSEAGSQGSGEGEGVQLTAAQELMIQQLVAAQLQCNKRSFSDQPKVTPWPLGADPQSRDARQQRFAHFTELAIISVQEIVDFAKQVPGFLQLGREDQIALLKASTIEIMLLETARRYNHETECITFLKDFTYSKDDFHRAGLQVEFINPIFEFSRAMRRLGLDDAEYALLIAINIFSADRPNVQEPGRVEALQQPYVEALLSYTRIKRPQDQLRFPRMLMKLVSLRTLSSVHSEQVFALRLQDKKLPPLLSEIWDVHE
Sequence of human Thyroid Receptor alpha (THRa1), THRA (gene 7067) (P10827 whole entry, looked up, the tested form may be a part): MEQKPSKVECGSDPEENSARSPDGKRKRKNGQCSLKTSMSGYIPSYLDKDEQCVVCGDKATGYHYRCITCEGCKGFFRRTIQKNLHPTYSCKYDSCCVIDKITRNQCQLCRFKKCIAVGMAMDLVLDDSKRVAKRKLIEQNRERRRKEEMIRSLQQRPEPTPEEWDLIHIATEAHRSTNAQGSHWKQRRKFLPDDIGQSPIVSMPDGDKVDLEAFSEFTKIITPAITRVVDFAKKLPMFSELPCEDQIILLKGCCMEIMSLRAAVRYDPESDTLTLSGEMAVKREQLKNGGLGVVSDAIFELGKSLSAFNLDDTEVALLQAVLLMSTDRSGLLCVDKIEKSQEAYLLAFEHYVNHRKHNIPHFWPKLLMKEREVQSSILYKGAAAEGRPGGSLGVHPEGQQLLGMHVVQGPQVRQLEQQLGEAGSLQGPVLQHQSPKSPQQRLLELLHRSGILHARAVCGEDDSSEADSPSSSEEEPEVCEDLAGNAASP
Sequence of Oxysterols receptor LXR-alpha (Homo sapiens) (Q13133 whole entry, looked up, the tested form may be a part): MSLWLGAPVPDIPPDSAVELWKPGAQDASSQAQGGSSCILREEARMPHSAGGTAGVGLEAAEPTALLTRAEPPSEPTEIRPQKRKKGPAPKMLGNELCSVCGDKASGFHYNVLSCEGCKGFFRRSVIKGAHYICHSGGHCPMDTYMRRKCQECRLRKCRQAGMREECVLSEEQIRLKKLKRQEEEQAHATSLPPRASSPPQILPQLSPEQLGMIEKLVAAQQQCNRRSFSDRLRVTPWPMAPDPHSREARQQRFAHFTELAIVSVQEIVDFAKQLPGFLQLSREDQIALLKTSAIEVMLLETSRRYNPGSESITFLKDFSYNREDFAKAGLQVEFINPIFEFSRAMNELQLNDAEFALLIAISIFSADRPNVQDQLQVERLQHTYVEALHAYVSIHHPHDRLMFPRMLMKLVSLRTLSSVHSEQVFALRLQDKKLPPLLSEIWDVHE

CN(N=O)c1ccccc1
inactive: [1] | [2] | [3] | [4] | [5] | [6] | [7] | [8] | [9]

N#CC(c1ccccc1)c1ccccc1
not listed: [1] | [5] | [6] | [17] | [18] | [19] | [20]
inactive: all other assays above

Nc1ccccc1C(=O)Oc1ccc2ccccc2c1
inactive: [17] | [7] | [14] | [9] | [15] | [16]
active: [10] 173 µM | [1] 18.1 µM | [2] 26.1 µM | [5] 12.8 µM | [13] 152 µM

BrCBr
inactive: [1] | [3] | [5] | [11] | [17] | [6] | [12] | [18] | [14] | [15] | [16]

Clc1ccc(-c2ccccc2)cc1
active: [1] 55.7 µM | [5] 36.8 µM
inactive: [2] | [3] | [4] | [11] | [7] | [12] | [13] | [9] | [19]

O=P(O)(Oc1ccccc1)Oc1ccccc1
inactive: [1] | [2] | [4] | [5] | [11] | [17] | [6] | [13] | [14] | [9] | [20]

Nc1cc(Cl)cc(Cl)c1
inactive: [10] | [2] | [3] | [6] | [14] | [9] | [20] | [15] | [16]

CCCCOC(=O)CCC(=O)OCCCC
inactive: [10] | [3] | [4] | [11] | [7] | [12] | [8] | [18] | [14] | [20]
